Screening results (PubChem)
In the library only some 5.8% were active in any assay of this set; here they are far more common.
ALOX12 inh – Primary qHTS assay for inhibitors of human arachidonate 12S-lipoxygenase (ALOX12): Round 2 | Polyunsaturated fatty acid lipoxygenase ALOX12 (Homo sapiens), P18054 | purified 12hLO, xylenol orange hydroperoxide absorbance | Potency, µM (series often up to 108 µM), inactives show at the highest dose activity change, negative = inhibition, hits mostly inhibitors | 580,000 tested, 1.1% active | AID 1671190, 2021; further: on the % scale 0 is the no-effect control and ±100 the full control effect
Target sequence (P18054 whole entry, looked up): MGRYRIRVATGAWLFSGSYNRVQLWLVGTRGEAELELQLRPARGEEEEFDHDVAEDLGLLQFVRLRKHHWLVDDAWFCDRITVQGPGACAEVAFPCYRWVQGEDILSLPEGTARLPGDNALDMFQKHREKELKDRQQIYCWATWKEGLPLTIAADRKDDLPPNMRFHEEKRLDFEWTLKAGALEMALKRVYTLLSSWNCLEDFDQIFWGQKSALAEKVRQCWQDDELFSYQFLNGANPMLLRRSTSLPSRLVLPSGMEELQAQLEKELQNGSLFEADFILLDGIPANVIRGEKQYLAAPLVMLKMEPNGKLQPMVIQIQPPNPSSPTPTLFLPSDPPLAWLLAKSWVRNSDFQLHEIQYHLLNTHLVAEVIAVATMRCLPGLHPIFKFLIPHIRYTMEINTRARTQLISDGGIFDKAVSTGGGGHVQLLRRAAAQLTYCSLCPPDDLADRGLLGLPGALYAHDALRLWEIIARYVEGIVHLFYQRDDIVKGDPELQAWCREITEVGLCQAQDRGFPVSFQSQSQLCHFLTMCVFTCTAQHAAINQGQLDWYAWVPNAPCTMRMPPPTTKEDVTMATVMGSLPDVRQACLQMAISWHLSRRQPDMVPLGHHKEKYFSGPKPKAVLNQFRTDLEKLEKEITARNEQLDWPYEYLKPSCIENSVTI
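Purified human 12hLO at 150 nM in 25 mM Hepes, 0.01% Triton X-100, pH 7.0, preincubated 15 min at room temperature with compound. Reaction started with 40 uM arachidonic acid, 30 min at room temperature. Hydroperoxide measured by Fe-xylenol orange, 573/405 nm absorbance ratio.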
MCF10A rerep – A quantitative high throughput screen for small molecules that induce DNA re-replication in MCF 10a normal breast cells; AID 624296, 2012; 350,000 tested, 2.9% active; MCF 10A DNA re-replication, Hoechst nuclear intensity, 48 h; Potency, µM (titrated, usually from 46.1 µM), for inactives: at the highest dose activity, positive = re-replication, actives largely listed as activators; further: % of control where 0% means no effect; nearly all actives have a fitted effect of over 50% in size
SW480 rereplic – A quantitative high throughput screen for small molecules that induce DNA re-replication in SW480 colon adenocarcinoma cells; SW480 DNA re-replication, Hoechst DNA content imaging, 48 h; Potency, µM (highest dose often 46.1 µM), without a hit: top-dose re-replication activation, actives largely listed as activators; 340,000 tested, 1.8% active; further: % of control where 0% means no effect; nearly all actives have a fitted effect of over 55% in size
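SW480 cells exposed to compounds for 48 hr at 37 C, 5% CO2, then Hoechst-stained 40 min. Nuclear DNA content imaged by fluorescence scanning (405 nm excitation, 500-530 nm emission); re-replication scored as increased high-intensity nuclei.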
KB-V1 cytotox – qHTS assay for MDR1-selective chemotherapeutics: Primary screen using the drug-selected MDR subline cells KB-V1. KB-V1 MDR cells viability, CellTiter-Glo, 72 h. Potency, µM (highest dose often 46.1 µM), usual class: cytotoxic. 400,000 tested, 3.4% active; further: on the % scale 0 is the no-effect control and ±100 the full control effect; nearly all actives have a fitted effect of over 60% in size
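KB-V1 cells (P-gp-expressing MDR subline of KB-3-1) in phenol-red-free DMEM with 10% FBS were exposed to library compounds over a concentration series for 72 h at 37 degrees C. Viability read by CellTiter-Glo luminescence; concentration-effect curves fitted after normalization.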
KB-3-1 cytotox – qHTS assay for MDR1-selective chemotherapeutics: Primary screen using the parental adenocarcinoma cell KB-3-1. KB-3-1 viability, CellTiter-Glo ATP luminescence, 72 h. Potency, µM (doses to about 46.1 µM), most hits filed as cytotoxic. 400,000 tested, 1.4% active. AID 1347075, 2019; further: on the % scale 0 is the no-effect control and ±100 the full control effect; nearly all actives have a fitted effect of over 60% in size
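Parental KB-3-1 adenocarcinoma cells in phenol-red-free DMEM with 10% FBS were pin-treated with compounds at several concentrations, incubated 72 h at 37 °C, and viability read by CellTiter-Glo luminescence; concentration-effect curves were fitted after normalization.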
PINK1 modulator – A Quantitative High throughput Screen to Identify Chemical Modulators of PINK1 Expression; PINK1 immunofluorescence, high-content cytometry, 24 h; Potency, µM (top dose mostly 76.6 µM), for the others: at the top dose activation (PINK1 increase), hits mostly activators; 410,000 tested, 0.2% active; AID 624263, 2012; active means well fitted activation curve with a large enough effect; inconclusive means small, poorly fitted or top-dose-only effect; cell line not stated here; further: % of control where 0% means no effect; nearly all actives have a fitted effect of over 65% in size
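A stable cell line was treated with compounds at 5 concentrations for 24 hours, with CCCP as control. PINK1 levels and mitochondrial localization were measured by immunofluorescence with mitochondrial, cell and nuclear markers after fixation, read by laser-scanning cytometry.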
Active calls of the source: *; i = inactive; ? = inconclusive; · = no result given; ! = a repeat was not active; [ ] = dose if it differs, or a comment. Unless noted, the call rests on the fitted dose curve; in most records, active means well fitted curve in the direction sought with a large enough effect; inconclusive means small, poorly fitted or top-dose-only effect, or another doubt; inactive means no such curve, though single readings can be large; an effect the other way counts as inactive or inconclusive. Potency means the concentration at half of the fitted maximal effect.

SMILES | ALOX12 inh | MCF10A rerep | SW480 rereplic | KB-V1 cytotox | KB-3-1 cytotox | PINK1 modulator
CCCCCc1ccc(S(=O)(=O)NCCc2ccncc2)cc1 | 10% | 16% | -6% | 3.3µM* | ? | 6%[38.3 µM]
CCCC1=C(C(=O)OCC)C(c2c(F)cccc2Cl)NC(=O)N1C (centres undefined) | -5% | · | · | · | · | ·
CC(=O)c1ccc(NC(=O)c2ccc(-c3ccc(Cl)cc3)o2)cc1 | ? | · | · | i | ? | 1%
CCOC(=O)C1C(=O)C=C(c2ccccc2)CC1c1ccc(Br)cc1 (centres undefined) | 10% | · | · | · | · | ·
COc1ccccc1N1CCN(C(=O)c2cn(Cc3ccccc3)nc2-c2cccnc2)CC1 | 7% | -2% | 2% | ? | i | 11%
CCOc1ccc2nc(NC(=O)CSc3nc(SC)ns3)sc2c1 | 13% | 10% | 9% | 23µM* | i | 10%
O=C(Cc1n[nH]c(=O)c2ccccc12)Nc1ccccc1O | 18% | · | · | · | · | ·
CC(C)N(C(=O)c1sc2cc([N+](=O)[O-])ccc2c1Cl)C(C)C | 16% | 1% | 1% | 21µM* | i | 2%
COC(=O)c1cc(=O)n(CCc2ccc(OC)c(OC)c2)c(=Nc2ccc(F)c(Cl)c2)s1 | 1% | 3.3µM* | 6% | 21µM* | ? | 0%
c1ccn2cc(CSc3ccc4c(c3)OCCCO4)nc2c1 | 72% | · | · | · | · | ·
COc1cc(C2C3=C(CCCC3=O)OC3=C2C(=O)CCC3)ccc1OS(=O)(=O)c1ccc(C)cc1 | -18% | · | · | · | · | ·
Cc1nnc(NC(=O)c2nc(S(=O)(=O)Cc3ccccc3C)ncc2Cl)s1 | -14% | 2.6µM* | ? | ? | ? | -1%
COCCN1CCN(c2nc(-c3cccs3)nc3scc(-c4ccccc4)c23)CC1 | -11% | · | · | · | · | ·
CCOC(=O)C1CCCN(C(=O)c2cc(-c3ccco3)nc3ccccc23)C1 (centres undefined) | 8.9µM* | -17% | 1% | · | · | -2%
COc1cc(C(=O)/C=C/c2cccnc2)ccc1O | ? | 5.8µM* | 16µM* | ? | ? | -1%
CC(=O)NC1=NC(=O)/C(=C/c2cn(C(C)=O)nc2-c2ccccc2)S1 | -28% | ? | ? | ? | i | 0%
CN(C)CCCNc1ccc(-c2cc(Nc3cccc(Cl)c3)ncn2)cn1 | -23% | 21µM* | ? | i | i | 0%
CCCCOc1cccc(C(=O)NC(=S)Nc2cccc(NC(=O)c3ccccc3Cl)c2)c1 | 11µM* | 1% | -1% | i | i | 13%
COc1ccc(CCNC(=O)c2csc(NC3CC3)n2)cc1 | -6% | · | · | · | · | ·
CC(=O)NCCNc1nc(-c2cccc(NS(C)(=O)=O)c2)nc2ccccc12 | 2.2µM* | · | · | · | · | 2%
O=C(NCc1ccncc1)c1nc(-c2ccc(Br)o2)no1 | 20% | · | · | · | · | ·
COc1cc(/C=C(\C#N)C(N)=O)ccc1OS(=O)(=O)c1ccc(C)cc1 | ? | 16% | ? | i | i | 3%
CCOc1ccc2nc(NC(=O)c3cccc(-c4cc5ccccc5oc4=O)c3)sc2c1 | ? | ? | 16µM* | ? | i | -1%
CC1(C)C(C=C(Cl)Cl)C1C(=O)N(Cc1ccccc1Cl)C1CCS(=O)(=O)C1 (centres undefined) | -21% | 9% | 0% | 15µM* | i | -2%
O=C(Nc1cccnc1Oc1ccccc1)c1cc(F)ccc1Br | 58% | · | · | · | · | ·
SMILES | ALOX12 inh | MCF10A rerep | SW480 rereplic | KB-V1 cytotox | KB-3-1 cytotox | PINK1 modulator
CC(C)(C)OC(=O)N[C@@H](Cc1ccccc1)c1nnc(SCC(=O)c2ccc(Cl)cc2)o1 | 3% | ? | ? | 16µM* | i | 17%[38.3 µM]
O=c1[nH]c(N/N=C\c2ccc3c(c2)OCO3)nc2ccccc12 | ? | 19% | 4% | i | ? | 5%
C=CCN=c1scc(-c2ccc3c(c2)NC(=O)CO3)n1/N=C(\C)c1ccccn1 | 0% | ? | -7% | ? | 5.2µM* | 0%
O=C(/C=C/c1ccc(Cl)cc1)Nc1ccc(N2CCOCC2)cc1 | -11% | -5% | -18% | i | i | 4%
O=C(Cc1ccc(Cl)cc1)Nc1cccc(-c2nnc(-c3ccco3)o2)c1 | -4% | 14% | -4% | 0.58µM* | ? | ?
COCCNC(=O)[C@H]1C[C@H](Oc2ccccc2)CN1Cc1cccc(C)c1 | 27% | · | · | · | · | ·
CCCOc1ccc(CNC(=O)C2=C(c3ccccc3)c3cc(Cl)ccc3S(=O)(=O)N2C)cc1 | -1% | · | · | · | · | ·
O=[N+]([O-])c1ccc(N/N=C/c2cccc(O)c2)cc1 | ? | 18µM* | ? | i | i | 0%
CCS(=O)(=O)N1Cc2ccccc2CC1C(=O)Nc1nnc(C2CC2)s1 (centres undefined) | 0% | 1% | -1% | ? | i | 2%
COc1ccc(S(=O)(=O)N(CCc2ccccc2)CC(=O)N/N=C/c2ccc3c(c2)OCO3)cc1 | -10% | 1% | ? | 4.6µM* | ? | 3%
COc1ccc(N2C(=O)CC(Cc3ccccc3)C2=O)cc1 (centres undefined) | ? | 580%[0.0737 µM] | 1% | ? | i | 0%
CN(Cc1ccccc1)C(=O)C1CCCN(Cc2cccc(Cl)c2)C1 (centres undefined) | ? | 0.29µM* | -43% | i | ? | 2%
CC(C=NNC(=O)C(=O)NN=CC(C)=Cc1ccccc1)=Cc1ccccc1 | · | 19% | ? | i | i | 9%
Clc1cccc(-c2ccc3ncnc(NCc4cccs4)c3c2)c1 | ? | ? | -7%[9.22 µM] | i | i | ?
Cn1c(SCc2nc3ccccc3[nH]2)nnc1-c1cccs1 | 8% | 7% | -5% | 21µM* | i | 1%
